Test [1] is described as follows: qHTS drug screen for cell cycle checkpoint inhibitors in PARPi-resistant BRCA-mutant ovarian cancer cell lines. (AID 1963452). The settings on record: PEO1/OlaR viability, CellTiter-Glo luminescence, 96 h, stronger effect = lower value. The essentials:
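PEO1, PEO4 and PEO1/OlaR ovarian cancer cells, 600 per well, exposed 96 h at 37C to a dilution series. Viability read by CellTiter-Glo luminescence, normalized to DMSO and empty wells; activity summarized as Z-AUC.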
On the technique in general: Quantitative high-throughput screening tests each substance at several concentrations.

Test [2] is described as follows: qHTS profiling for inhibitors of Plasmodium falciparum proliferation (AID 504749; active = well fitted inhibition curve with a large enough effect;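 note: 0% = DMSO vehicle and full inhibition = artemisinin control; nearly all actives have a fitted effect of over 60% in size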). The settings on record: P. falciparum in erythrocytes, SYBR Green DNA, 72 h, at 28.7 µM (top of the series). The essentials:
(§1)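 Fluorescence of SYBR Green-bound parasite DNA, read at 485/535 nm, served as the growth measure. Infected erythrocytes were cultured with compound 72 h; artemisinin (0.29 uM) and DMSO wells defined the normalization range.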

The next test concerns 3D7. The description is as above. The conditions noted are these: P. falciparum in erythrocytes, SYBR Green DNA, 72 h; series mostly up to 28.7 µM. The essentials: as §1
The next test relates to 7G8. The test is described as above. The conditions noted are these: P. falciparum in erythrocytes, SYBR Green DNA, 72 h; series mostly up to 28.7 µM. An outline of the steps:
as §1

For the next test, the system named is AA1029. The test is described as above. The settings on record: P. falciparum in erythrocytes, SYBR Green DNA, 72 h; series mostly up to 28.7 µM. The essentials:
as §1

The test system of another test is AS120. Described as above. The settings on record: P. falciparum in erythrocytes, SYBR Green DNA, 72 h; series mostly up to 28.7 µM. An outline of the steps: as §1
A further test has as its system ATS189. The test is described as above. The settings on record: P. falciparum in erythrocytes, SYBR Green DNA, 72 h; series mostly up to 28.7 µM. An outline of the steps: as §1
The test system of another test is ATS95. Described as above. The conditions noted are these: P. falciparum in erythrocytes, SYBR Green DNA, 72 h; series mostly up to 28.7 µM. The essentials: as §1
Another test relates to C2A. The description is as above. The settings on record: P. falciparum in erythrocytes, SYBR Green DNA, 72 h; series mostly up to 28.7 µM. An outline of the steps:
as §1

Test [3] is described as follows: qHTS for identification of novel therapeutic agents for treatment of microphthalmiaassociated transcription factor (MiT) renal cell carcinoma (RCC) (AID 1963991). The conditions noted are these: CellTiter-Glo, 48 h, stronger effect = lower value. The essentials: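 Viability of three TFE3-fusion renal carcinoma lines measured by CellTiter-Glo after 48 h treatment with each of 1912 compounds at 11 concentrations. Responses scaled between DMSO (100%) and empty wells (0%) before curve fitting.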

Setting [4] is: measured here: PEO1 parental Z-AUC.
The mark [5] stands for this setting: TFE3-RCC UOK109 viability, measured here: UOK109 Z-AUC.
Where [6] appears, read: TFE3-RCC viability, measured here: UOK124 Z-AUC.
Where [7] appears, read: TFE3-RCC viability, measured here: UOK145 Z-AUC.

Experimental findings from PubChem BioAssay (NCATS) are described below.

Records with an inconclusive call do not appear. Active and inactive are the calls of the source. Unless noted, calls come from the whole dose curve.

Regarding `Nc1ncnc2c1ncn2[C@@H]1O[C@H](CO)[C@@H](O)[C@@H]1O`, the Z-AUC is 1.52 (inactive) in test [1], 0.934 in test [1] (setting [4]) and 0.856 in [1] (measured here: PEO4 Z-AUC).
On to `CCOC(=O)c1c(CSc2ccccc2)n(C)c2cc(Br)c(O)c(CN(C)C)c12`, for which the Z-AUC in test [1] was 0.838 (inactive); in [1] (setting [4]), 0.193; in test [1] (measured here: PEO4 Z-AUC), 0.129.
The like results for `CN1N=C(N)c2cn([C@@H]3O[C@H](COP(=O)(O)O)[C@@H](O)[C@@H]3O)c3ncnc1c23` were, in that order, -0.375 (inactive), -0.488 and -0.707.
The like results for `O=C(CC12CC3CC(CC(C3)C1)C2)Nc1cccc2nc(NCCNCCO)ccc12` were, in that order, 0.783 (inactive), 0.506 and 0.728.
On the same counts, the results for `COc1nccc(-c2c(-c3ccc(F)cc3)ncn2C2CCNCC2)n1` are 1.19 (inactive), 0.981 and 0.889.
As to `N#CC1(c2cccc(C(=O)Nc3cc(Oc4ccc5nc(NC(=O)C6CC6)sc5n4)ccc3F)c2Cl)CC1`, the Z-AUC was -0.948 (inactive) in test [1], -1.21 in test [1] (setting [4]) and -0.816 in test [1] (measured here: PEO4 Z-AUC).
For the compound `CCC(=O)N1CCN(c2ccc(-n3c(=O)ccc4cnc5ccc(-c6cnc7ccccc7c6)cc5c43)cc2C(F)(F)F)CC1`, the Z-AUC in test [1] is -1.59 (inactive); in [1] (setting [4]), -1.67; in [1] (measured here: PEO4 Z-AUC) it was -1.97.
The like results for `Cn1cnc(-c2cc3nccc(Oc4ccc(NC(=S)NC(=O)Cc5ccccc5)cc4F)c3s2)c1` were, in that order, -0.0485 (inactive), 0.327 and 0.301.
The like results for `Cc1ccc2c(=O)c3cccc(CC(=O)O)c3oc2c1C` were, in that order, 0.508 (inactive), 0.654 and 0.37.
With `CO[C@@H]1C(N(C)C(=O)c2ccccc2)C[C@H]2O[C@]1(C)n1c3ccccc3c3c4c(c5c6ccccc6n2c5c31)C(=O)NC4=O` (some centres not stated), the Z-AUC in [1] is 0.0475 (inactive); in test [1] (setting [4]), 0.0888; in [1] (measured here: PEO4 Z-AUC), -0.413.
The like results for `Nc1[nH]nc2nnc(-c3c(-c4ccccc4)nn4ccccc34)cc12` were, in that order, -0.433 (inactive), 0.0529 and -0.206.
The like results for `O=C1CCCC(=O)C1C(=O)c1ccc(C(F)(F)F)cc1[N+](=O)[O-]` were, in that order, 0.835 (inactive), 1.44 and 0.656.
On the same counts, the results for `O=C(Nc1cccc(C(F)(F)F)c1)Nc1cc(S(=O)(=O)NC2CC2)ccc1-c1ccsc1` are -0.117 (inactive), -0.289 and -0.479.
With `COc1ccnc(CS(=O)c2nc3ccc(OC(F)F)cc3[nH]2)c1OC` (configuration not stated), the values for the Z-AUC in test [1], in [1] (setting [4]) and in test [1] (measured here: PEO4 Z-AUC) were 1.71 (inactive), 1.02 and 1.19, respectively. The figures for the activity, negative = inhibition in [2] (parasite line A) and in test [2] (parasite line B) were -7.9% (inactive) and -10.6% (inactive), respectively. For the same compound, the Potency result in the test on 3D7, with 7G8, in the test with AA1029, with AS120, in the test with ATS189 and in the test with ATS95 was “inactive” throughout. The Potency entry with C2A is “inactive”.
In the case of `N#CC(c1ccc(Cl)cc1)c1c(Cl)cc(-n2ncc(=O)[nH]c2=O)cc1Cl` (configuration not stated), the values for the Z-AUC in test [1], in test [1] (setting [4]) and in [1] (measured here: PEO4 Z-AUC) were -0.392 (inactive), -1.19 and -1.22, respectively. The activity, negative = inhibition was -9.47% (inactive) in [2] (parasite line A) and -1.8% (inactive) in [2] (parasite line B). Besides, the Potency result with 3D7, with AA1029, in the test with AS120, with ATS189, in the test on ATS95 and in the test with C2A was “inactive” throughout.
Take `C[C@H]1COC2=C1C(=O)C(=O)c1c2ccc2c1CCCC2(C)C`: the Z-AUC in test [1] is 1.69 (inactive); in [1] (setting [4]) it was 1.64; in [1] (measured here: PEO4 Z-AUC), 1.41. Also, the z-score in test [3] (setting [5]) is -0.0604; in test [3] (setting [6]), -0.0946; in test [3] (setting [7]), -0.271.
As for `CCCCC[C@H](O)C=C[C@H]1[C@H](O)CC(=O)[C@H]1CC=CCCCC(=O)O`, the Z-AUC in test [1] is 1.09 (inactive); in [1] (setting [4]) it was 0.516; in test [1] (measured here: PEO4 Z-AUC), 0.73. Also, the z-score in test [3] (setting [5]) stood at 1.12; in [3] (setting [6]), 0.597; in test [3] (setting [7]), 0.962.
With `O=C(O)C1=NC(C(=O)O)CC(C=CN2c3cc(O)c(OC4OC(CO)C(O)C(O)C4O)cc3CC2C(=O)O)=C1` (configuration not stated), the z-score in [3] (setting [5]) came out at 1.58; in [3] (setting [6]), 0.431; in test [3] (setting [7]) it was 0.57.
